The source of these data is PubChem BioAssay (NCATS).

Records with an inconclusive call do not appear. Where a call stands in place of a potency, no number is given. A number with no mark means an inactive call. Active and inactive are the calls of the source. Calls come from the whole dose curve; as a rule, active = well fitted inhibition curve with a large enough effect; inconclusive = small, poorly fitted or top-dose-only effect; inactive = no such curve, though single readings can be large or run the other way. Square brackets hold non-standard residues; d marks the D form. Peptide text beside a SMILES is read from it. * marks the point of attachment. ξ: configuration not given here. ξTyr(βOH) = NC(C(=O)O)C(O)c1ccc(O)cc1; AFC = O=c1cc(C(F)(F)F)c2ccc(N*)cc2o1; ξPhe(βξ-Me) = CC(c1ccccc1)C(N)C(=O)O; GABA = NCCCC(=O)O

The target of this test is Retinaldehyde dehydrogenase 3 (Homo sapiens) (UniProt P47895). The experiment in a line: qHTS for Inhibitors of the Aldehyde Dehydrogenase Family (ALDH1A3) Primary screen (AID 2061315). The conditions noted are these: ALDH inhibition qHTS; series mostly up to 56 µM. On the technique in general: qHTS replaces the single test concentration by a dilution series.
In the case of `CC(O)/C=C/C1(O)C(C)C(O[C@@H]2O[C@H](CO)[C@@H](O)[C@H](O)[C@H]2O)C(O)CC1(C)C` (stereo not given in full), the Potency result was “inactive”.

Take `CC1(C)CCC2(C(=O)OC3OC(COC4OC(CO)C(O)C(O)C4O)C(O)C(O)C3O)CCC3(C)C(=CCC4C5(C)CCC(OC6OCC(O)C(O)C6O)C(C)(C)C5CCC43C)C2C1O` (stereo not given): the Potency result was “inactive”.

In the case of `CC(=O)N[C@@H](Cc1c[nH]c2ccccc12)C(=O)N[C@@H](CCC(=O)O)C(=O)N[C@@H](Cc1cnc[nH]1)C(=O)N[C@@H](CC(=O)O)C(=O)Nc1ccc2c(C(F)(F)F)cc(=O)oc2c1` (Ac-WEHD-{AFC}), the Potency entry is “inactive”.

For `CC(=O)OC[C@]12[C@H](OC(C)=O)C(=O)[C@@H]3[C@@H](OC(C)=O)[C@@]14O[C@@]3(C)COC(=O)c1cccnc1[C@@H](C)[C@H](C)C(=O)O[C@@H]([C@H](OC(C)=O)[C@@H]2OC(C)=O)[C@]4(C)O`, the Potency result is “inactive”.

In the case of `O=C(/C=C/c1ccc(O)cc1)OC[C@H]1O[C@@H](O/C(=C\c2ccccc2)C(=O)O)[C@H](O)[C@@H](O)[C@@H]1O`, the Potency entry is “inactive”.

`CC1NC(=O)CCCNC(=O)C(Cc2c[nH]c3ccccc23)NC(=O)C(C)NC(=O)C(C(C)C)NC(=O)C(C(C)c2ccccc2)NC(=O)C(C(C)C)NC1=O` (stereo not drawn) (cyclo([GABA]AV[ξPhe(βξ-Me)]VAW); configuration not given here): the Potency result was “inactive”.

Regarding `O=S(=O)(N[C@H]1CCCC[C@@H]1N1CCOCC1)c1ccc(Cl)cc1`, the Potency entry is “inactive”.

For the molecule `O=C(Nc1nc2cc(C(F)(F)F)cc(NC3CC3)n2n1)c1cccnc1`, the Potency result is “inactive”.

`CCOC(=O)N1CCC(N2CCC[C@@H](NC(=O)c3ccccc3C)C2)CC1`: the Potency result was “inactive”.

For the molecule `C=C1CCC[C@]2(C)CC[C@@H](C(=C)C(=O)O)[C@H](O)[C@@H]12`, the Potency result is “inactive”.

`C=C(C(=O)O)C1CC(O)C2(C)CCCC(C)(O)C2C1` (stereo not given): the Potency entry was “inactive”.

On to `CC(C)C1NC(=O)C(CC2(O)c3ccccc3N3C(=O)C(Cc4ccccc4)NC32)NC1=O` (stereo not given), for which the Potency entry was “inactive”.

For `CC(C)c1cc2c(c(O)c1O[C@@H]1O[C@H](CO)[C@@H](O)[C@H](O)[C@H]1O)CC1(O)CCC(O)C(C)(C)C1CC2` (stereo not given in full), the Potency entry is “inactive”.

As for `COc1cccc(OC)c1-c1ccc(C[C@H](NC(=O)c2c(Cl)cccc2Cl)C(=O)O)cc1`, the Potency result was “inactive”.

Consider `CC1=C2C3OC(=O)C(C)C3(O)CCC2(C)CCC1=O` (stereo not given), for which the Potency entry is “inactive”.

As for `C[C@@H]1O[C@@H](O[C@H]2[C@H](O)[C@@H](O[C@@H]3O[C@H](CO)[C@H](O)[C@H](O)[C@H]3O)[C@H](O[C@H]3CC[C@@]4(C)C(CC[C@]5(C)C4CC=C4[C@@H]6CC(C)(C)CC[C@]6(C(=O)O[C@@H]6O[C@H](CO)[C@@H](O)[C@H](O)[C@H]6O)CC[C@]45C)C3(C)C)O[C@@H]2C(=O)O)[C@H](O)[C@H](O)[C@H]1O` (stereo not given in full), the Potency entry is “inactive”.

Regarding `C=C1CC[C@@H]2[C@](C)(CO)[C@H](O)CC[C@@]2(C)[C@@H]1C/C=C1/C(=O)OCC1O` (stereo not given in full), the Potency entry was “inactive”.

In the case of `C=C1C(OC(C)=O)CCC2(C)CCC(C(C)(C)O)CC12` (stereo not given), the Potency result is “inactive”.

Take `CC1CCC2(C)CCC3(C)C(=CCC4C5(C)CCC(O)C(C)(C(=O)O)C5CCC43C)C2C1C` (stereo not given): the Potency entry was “inactive”.

In the case of `C=C1CC/C=C(/CO)C(=O)C[C@@H]2[C@@H]1C[C@@]2(C)COC(C)=O`, the Potency entry was “inactive”.

Consider `C=C(C(=O)O)C1CCC(C)C2CCC(=O)OC2(C)C1` (stereo not given), for which the Potency result is “inactive”.

For the molecule `COC(=O)c1cc(OC)cc(OC)c1C(=O)c1c(OC)cc2c(c1O)C1CCCC(C)(O2)O1` (stereo not given), the Potency result is “inactive”.

On to `CC1=C2C(=O)C=C(CO[C@@H]3O[C@H](CO)[C@@H](O)[C@H](O)[C@H]3O)[C@@H]2[C@H]2OC(=O)[C@H](C)[C@@H]2CC1`, for which the Potency entry is “inactive”.

For `O=C(O)CCCCCC[C@H]1C(=O)NC(=O)N1CC[C@@H](O)C1CCCCC1`, the Potency result was “inactive”.

For `C[C@@H]1O[C@@H](O[C@H]2[C@H](OC(=O)[C@]34CCC(C)(C)C[C@H]3C3=CCC5[C@@]6(C)CC[C@H](O[C@@H]7O[C@H](CO[C@@H]8OC[C@H](O)[C@H](O)[C@H]8O[C@@H]8OC[C@@H](O)[C@H](O)[C@H]8O)[C@@H](O)[C@H](O)[C@H]7O)C(C)(C)C6CC[C@@]5(C)[C@]3(C)C[C@H]4O)O[C@H](CO)[C@@H](O)[C@@H]2O)[C@H](O[C@@H]2O[C@H](CO)[C@@H](O)[C@H](O)[C@H]2O)[C@H](O)[C@H]1O[C@@H]1OC[C@@H](O)[C@H](O[C@@H]2OC[C@@H](O)[C@H](O)[C@H]2O)[C@H]1O` (stereo not given in full), the activity change, negative = inhibition is 8.82% [at 11.2 µM].

As to `CC1=CC(=O)OC(C)(CC(C)(O)C(=O)O)C1` (stereo not given), the Potency entry is “inactive”.

As for `C[C@H](O)C(O)(C(=O)OCc1ccccc1NC(=O)CCC(N)C(=O)O)[C@H](C)O` (stereo not given in full), the Potency entry is “inactive”.

On to `C=C(C)C1CC2(CO)C(=CC1=O)CCC(O)C2C` (stereo not given), for which the Potency result was “inactive”.

Turning to `OC[C@@]1(O)CO[C@@H](OC[C@H]2O[C@@H](OCc3ccccc3)[C@H](O)[C@@H](O)[C@@H]2O)[C@@H]1O`, the Potency result is “inactive”.

Take `COc1cc(/C=C/C(=O)OC2CC(C)=C(C(=O)O)/C2=C/CO[C@@H]2O[C@H](CO)[C@@H](O)[C@H](O)[C@H]2O)ccc1O` (stereo not given in full): the Potency entry was “inactive”.

Turning to `CC1(C)CC[C@]2(C(=O)O[C@@H]3O[C@H](CO)[C@@H](O)[C@H](O)[C@H]3O)CC[C@]3(C)C(=CCC4[C@@]5(C)C[C@@H](O)[C@H](O)[C@@](C)(CO)C5[C@H](O)C[C@]43C)C2C1` (stereo not given in full), the Potency entry was “inactive”.

For `C=C1C(=O)O[C@@H]2/C=C(/C)CC3C=C(C[C@H](OC(=O)/C(C)=C\C)[C@@H]12)C(=O)O3` (stereo not given in full), the Potency result was “inactive”.

Consider `CC1=C[C@H]2[C@@H](CC1=O)[C@H](C)C[C@H](O)[C@H]2C(C)C`, for which the Potency result was “inactive”.

`CC(=O)[C@@H]1C[C@H](C(C)(C)O[C@@H]2O[C@H](CO)[C@@H](O)[C@H](O)[C@H]2O)CC[C@@]2(CO)OC(=O)C[C@@H]12`: the Potency entry was “inactive”.

`CC(=O)O[C@@H]1[C@@H](CO)O[C@@](CO)(O[C@H]2O[C@H](COC(=O)/C=C/c3ccccc3)[C@@H](O)[C@H](O)[C@H]2O)[C@H]1O`: the Potency entry was “inactive”.

As to `COC(=O)c1cc(OC)cc(OC)c1C(=O)c1c(OC)cc2c(c1O)C1CCC(O)C(C)(O2)O1` (stereo not given), the Potency entry was “inactive”.

Turning to `CC(C)C1NC(=O)CNC(=O)C2CCCN2C(=O)C(Cc2c[nH]c3ccccc23)NC(=O)CNC(=O)C(C(O)c2ccc(O)cc2)NC(=O)CNC1=O` (stereo not given) (cyclo(G[ξTyr(βOH)]GWPGV); configuration not given here), the Potency entry was “inactive”.

`O=c1c2ccccc2nc2n1CCC2O` (stereo not given): the Potency result is “inactive”.

With `COC(=O)C1=COC(OC2OC(CO)C(O)C(O)C2O)C2C1C=CC2(O)CO` (stereo not given), the Potency result is “inactive”.

Take `O=S(=O)(Nc1ccc(C(O)(C(F)(F)F)C(F)(F)F)cc1)c1cccs1`: the Potency entry was “inactive”.
